Results from PubChem BioAssay (Tox21).
Values joined by “and” are separate entries in the source; they are usually repeats but may differ in a detail not shown here. Equal values may be shown once. Results filed as inconclusive are left out. A structure can be active in one record and inactive in another. Active and inactive are the calls of the source. Unless noted, calls come from the whole dose curve; as a rule, active = well fitted cell-killing curve with a large enough effect in the repeat runs; inconclusive = weak or mixed curves; inactive = no such curve, though single readings can be large or run the other way.

Test system: not listed separately
Assay: qHTS assay for small molecule activators of the heat shock response signaling pathway (AID 743210; active = well fitted activation curve with a large enough effect in the signal ratio in the repeat runs, with a control signal flat, not every such curve was filed as active; the % refers to the signal ratio;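 note: HeLa cells with beta-lactamase reporter driven by heat shock elements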)
Settings: HeLa HSE-bla reporter, beta-lactamase ratio, 5 h; series mostly up to 62.6 µM; activation: at the top concentration
Summary of the method: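 Fluorescence from a cleaved B/G FRET substrate (2.5 h, room temp) reports HSE-driven beta-lactamase in HeLa cells treated 5 h at 37 C with DMSO-dissolved compounds.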
% is set by controls: 0 for no effect and ±100 for the full control effect.

Question: For N=C(N)c1ccc(OCCCOc2ccc(C(=N)N)cc2)cc1, which “activation” value is on record?
Answer: -1.67% (inactive)

Question: For CCCCCCCCCCCCCC=O, which activation is on record?
Answer: -0.951% [at 5.95 µM] (inactive)

Question: With CS(=O)(=O)O as the molecule, how does the “activation” value read?
Answer: -0.248% [at 81.1 µM] (inactive)

Question: With Cc1ccc(Cl)cc1Cl as the molecule, how does the “activation” value read?
Answer: -0.0614% (inactive)

Question: Which “activation” value does the source give for CN1CCN(c2cc3c(cc2F)c(=O)c(C(=O)O)cn3-c2ccc(F)cc2)CC1 here?
Answer: -0.125% (inactive)

Question: For NC(=O)COCCN1CCN(C(c2ccccc2)c2ccc(Cl)cc2)CC1 (centres undefined), which “activation” value is on record?
Answer: 0.25% (inactive)

Question: With CC(=O)Nc1c(I)cc(I)c(C(=O)O)c1I as the molecule, how does the “activation” value read?
Answer: 0.183% (inactive)

Question: With O=C1CCCCCCCCCCCN1 as the molecule, how does the outcome read?
Answer: inactive

Question: For Cc1c(O)cccc1O, which “activation” value is on record?
Answer: -1.23% [at 81.1 µM] (inactive)

Question: With CCOC(=O)c1c(C)n(C)c2ccc(O)cc12 as the molecule, how does the “activation” value read?
Answer: 0.227% (inactive)

Question: Which “activation” value does the source give for CO/N=C(/C(=O)N[C@@H]1C(=O)N2C(C(=O)OCOC(=O)C(C)(C)C)=C(C)CS[C@H]12)c1csc(N)n1 here?
Answer: 4.28% (inactive)

Question: Which “activation” value does the source give for CCN1CCC[C@H]1CNC(=O)c1c(O)c(Cl)cc(Cl)c1OC here?
Answer: 0.156% (inactive)

Question: Which “activation” value does the source give for COC(=O)C1=C(C)NC(C)=C(C(=O)OC)C1c1ccccc1[N+](=O)[O-] here?
Answer: 0.178% (inactive)

Question: Which “activation” value does the source give for NC(=O)Nc1ccccc1 here?
Answer: 0.179% (inactive)

Question: With c1cnc(N2CCN(Cc3ccc4c(c3)OCO4)CC2)nc1 as the molecule, how does the “activation” value read?
Answer: -0.516% (inactive)

Question: For CCOC(=O)[C@H](CCc1ccccc1)N[C@@H](C)C(=O)N1[C@H](C(=O)O)C[C@@H]2CCC[C@@H]21, which “activation” value is on record?
Answer: -0.0582% (inactive)

Question: For O=C(CCCN1CCC(O)(c2cccc(C(F)(F)F)c2)CC1)c1ccc(F)cc1, which “activation” value is on record?
Answer: 1.05% (inactive)

Question: Which “activation” value does the source give for NS(=O)(=O)c1cc(C(=O)O)cc(N2CCCC2)c1Oc1ccccc1 here?
Answer: -1.87% (inactive)

Question: For CCOC(=O)Nc1ccc(NCc2ccc(F)cc2)nc1N, which “activation” value is on record?
Answer: -0.146% (inactive)

Question: For COC(=O)[C@@H](N)Cc1ccc(O)c(O)c1, which “activation” value is on record?
Answer: 0.355% (inactive)

Question: With COC(=O)c1ccc(C)cc1C1=NC(C)(C(C)C)C(=O)N1 (centres undefined) as the molecule, how does the “activation” value read?
Answer: -0.8% (inactive)

Question: Which “activation” value does the source give for C=CCS(=O)(=O)O here?
Answer: 0.229% (inactive)

Question: Which “activation” value does the source give for NC(=O)c1ccc(N)cc1 here?
Answer: -2.77% (inactive)

Question: For CC(C)OC(=O)c1ccccc1, which “activation” value is on record?
Answer: -0.753% [at 81.1 µM] (inactive)

Question: For CCCCOCCOCCOCc1cc2c(cc1CCC)OCO2, which outcome is on record?
Answer: inactive

Question: For CCO/C([O-])=N/c1c[n+](N2CCOCC2)no1, which “activation” value is on record?
Answer: -0.0409% (inactive)

Question: With CN(C)CCCN1c2ccccc2CCc2ccc(Cl)cc21 as the molecule, how does the outcome read?
Answer: inactive

Question: For CC(C)(c1ccc(O)cc1)c1ccc(O)cc1, which outcome is on record?
Answer: inactive

Question: For CN1CC(=O)NC1=N, which “activation” value is on record?
Answer: 1.25% (inactive)

Test system: not listed separately
Assay: qHTS assay to identify small molecule agonists of the peroxisome proliferator-activated receptor delta (PPARd) signaling pathway - cell viability counter screen (AID 743211); note: nearly all actives have a fitted effect of over 55% in size; note: potency is the fitted concentration of half-maximal effect
Settings: PPARd-bla HEK293H viability, CellTiter-Glo luminescence, 17 h; series mostly up to 62.6 µM; activity change, negative = cytotoxicity: at the top concentration
Summary of the method: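 Multiplexed format: after the 2 h room-temperature LiveBLAzer B/G FRET step, CellTiter-Glo was added to the same wells. Luminescence after 30 min gave cell viability; compound exposure was 17 h at 37C.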

Question: With N=C(N)c1ccc(OCCCOc2ccc(C(=N)N)cc2)cc1 as the molecule, how does the “activity change, negative = cytotoxicity” value read?
Answer: 3.07% (inactive)

Question: For CCCCCCCCCCCCCC=O, which activity change, negative = cytotoxicity is on record?
Answer: 7.31% [at 5.95 µM] (inactive)

Question: With CS(=O)(=O)O as the molecule, how does the “activity change, negative = cytotoxicity” value read?
Answer: 3.59% [at 81.1 µM] (inactive)

Question: With Cc1ccc(Cl)cc1Cl as the molecule, how does the “activity change, negative = cytotoxicity” value read?
Answer: 1.59% (inactive)

Question: With CN1CCN(c2cc3c(cc2F)c(=O)c(C(=O)O)cn3-c2ccc(F)cc2)CC1 as the molecule, how does the “activity change, negative = cytotoxicity” value read?
Answer: 4.06% (inactive)

Question: Which “activity change, negative = cytotoxicity” value does the source give for NC(=O)COCCN1CCN(C(c2ccccc2)c2ccc(Cl)cc2)CC1 (centres undefined) here?
Answer: -0.443% (inactive)

Question: Which “activity change, negative = cytotoxicity” value does the source give for CC(=O)Nc1c(I)cc(I)c(C(=O)O)c1I here?
Answer: -5.42% (inactive)

Question: With O=C1CCCCCCCCCCCN1 as the molecule, how does the Potency read?
Answer: inactive

Question: With Cc1c(O)cccc1O as the molecule, how does the “activity change, negative = cytotoxicity” value read?
Answer: 0.42% [at 81.1 µM] (inactive)

Question: With CCOC(=O)c1c(C)n(C)c2ccc(O)cc12 as the molecule, how does the “activity change, negative = cytotoxicity” value read?
Answer: -0.386% (inactive)

Question: With CO/N=C(/C(=O)N[C@@H]1C(=O)N2C(C(=O)OCOC(=O)C(C)(C)C)=C(C)CS[C@H]12)c1csc(N)n1 as the molecule, how does the “activity change, negative = cytotoxicity” value read?
Answer: 6.19% (inactive)

Question: For CCN1CCC[C@H]1CNC(=O)c1c(O)c(Cl)cc(Cl)c1OC, which “activity change, negative = cytotoxicity” value is on record?
Answer: 13.7% (inactive)

Question: With COC(=O)C1=C(C)NC(C)=C(C(=O)OC)C1c1ccccc1[N+](=O)[O-] as the molecule, how does the Potency read?
Answer: 49 µM (active) and inactive

Question: For NC(=O)Nc1ccccc1, which “activity change, negative = cytotoxicity” value is on record?
Answer: 4.66% (inactive)

Question: Which “activity change, negative = cytotoxicity” value does the source give for CC(=O)OC/C=C(\C)CC/C=C(\C)CCC=C(C)C here?
Answer: -4.56% (inactive)

Question: Which “activity change, negative = cytotoxicity” value does the source give for CC(=O)CC(C)C here?
Answer: 0.809% (inactive)

Question: Which “activity change, negative = cytotoxicity” value does the source give for c1cnc(N2CCN(Cc3ccc4c(c3)OCO4)CC2)nc1 here?
Answer: 10.1% (inactive)

Question: Which “activity change, negative = cytotoxicity” value does the source give for CCOC(=O)[C@H](CCc1ccccc1)N[C@@H](C)C(=O)N1[C@H](C(=O)O)C[C@@H]2CCC[C@@H]21 here?
Answer: -3.64% (inactive)

Question: Which “activity change, negative = cytotoxicity” value does the source give for CC(C)CNCC(C)C here?
Answer: 3.26% (inactive)

Question: With CCOC(=O)Nc1ccc(NCc2ccc(F)cc2)nc1N as the molecule, how does the “activity change, negative = cytotoxicity” value read?
Answer: -11.4% (inactive)

Question: With CCN(Cc1ccncc1)C(=O)C(CO)c1ccccc1 (centres undefined) as the molecule, how does the “activity change, negative = cytotoxicity” value read?
Answer: 3.03% (inactive)

Question: For COC(=O)[C@@H](N)Cc1ccc(O)c(O)c1, which “activity change, negative = cytotoxicity” value is on record?
Answer: -20.8% (inactive)

Question: For COC(=O)c1ccc(C)cc1C1=NC(C)(C(C)C)C(=O)N1 (centres undefined), which “activity change, negative = cytotoxicity” value is on record?
Answer: -7.31% (inactive)

Question: For C=CCS(=O)(=O)O, which “activity change, negative = cytotoxicity” value is on record?
Answer: 3.06% (inactive)

Question: For NC(=O)c1ccc(N)cc1, which “activity change, negative = cytotoxicity” value is on record?
Answer: 0.0639% (inactive)

Question: With CC(C)OC(=O)c1ccccc1 as the molecule, how does the “activity change, negative = cytotoxicity” value read?
Answer: 3.68% [at 81.1 µM] (inactive)

Question: With CCO/C([O-])=N/c1c[n+](N2CCOCC2)no1 as the molecule, how does the “activity change, negative = cytotoxicity” value read?
Answer: 5.64% (inactive)

Question: With CC1(C)CO[C@@H](CC(=O)O)CN1 as the molecule, how does the “activity change, negative = cytotoxicity” value read?
Answer: 7.33% (inactive)

Question: With CN(C)CCCN1c2ccccc2CCc2ccc(Cl)cc21 as the molecule, how does the Potency read?
Answer: 38.9 µM (active) and 29.8 µM (active)

Question: Which Potency does the source give for CC(C)(c1ccc(O)cc1)c1ccc(O)cc1 here?
Answer: inactive

Question: Which “activity change, negative = cytotoxicity” value does the source give for CN1CC(=O)NC1=N here?
Answer: 4.49% (inactive)

Biological target: Peroxisome proliferator-activated receptor delta (Homo sapiens) (UniProt Q03181)
Sequence (Q03181 whole entry, looked up): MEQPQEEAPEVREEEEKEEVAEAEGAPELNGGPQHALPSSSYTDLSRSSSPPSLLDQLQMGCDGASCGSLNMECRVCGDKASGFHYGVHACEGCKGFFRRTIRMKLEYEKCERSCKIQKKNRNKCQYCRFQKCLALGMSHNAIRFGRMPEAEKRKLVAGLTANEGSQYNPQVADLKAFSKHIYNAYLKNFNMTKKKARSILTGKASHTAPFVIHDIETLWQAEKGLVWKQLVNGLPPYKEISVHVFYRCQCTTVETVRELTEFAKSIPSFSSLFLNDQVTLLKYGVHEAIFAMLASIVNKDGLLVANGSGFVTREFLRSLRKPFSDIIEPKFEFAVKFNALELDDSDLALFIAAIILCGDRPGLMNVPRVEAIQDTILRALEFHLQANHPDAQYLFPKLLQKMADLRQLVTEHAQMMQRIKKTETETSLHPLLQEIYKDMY
Assay: qHTS assay to identify small molecule agonists of the peroxisome proliferator-activated receptor delta (PPARd) signaling pathway (AID 743212; calls by dose curve;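 note: HEK293H cells with PPARd UAS beta-lactamase reporter GeneBLAzer system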)
Settings: HEK293H PPARd-UAS-bla, beta-lactamase FRET ratio, 17 h; series mostly up to 62.6 µM; activation: at the top concentration
Summary of the method: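 Steps: seed PPARd-bla HEK293H cells; incubate 5 h, 37 C, 5% CO2; add compounds in DMSO; incubate, 37 C; add LiveBLAzer B/G FRET substrate; hold 2 h at room temperature; measure fluorescence.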

Question: For N=C(N)c1ccc(OCCCOc2ccc(C(=N)N)cc2)cc1, which “activation” value is on record?
Answer: -0.0811% (inactive)

Question: Which activation does the source give for CCCCCCCCCCCCCC=O here?
Answer: 0.125% [at 5.95 µM] (inactive)

Question: Which “activation” value does the source give for NC(=O)COCCN1CCN(C(c2ccccc2)c2ccc(Cl)cc2)CC1 (centres undefined) here?
Answer: -7.19% (inactive)

Question: For CC(=O)Nc1c(I)cc(I)c(C(=O)O)c1I, which “activation” value is on record?
Answer: 1.1% (inactive)

Question: For O=C1CCCCCCCCCCCN1, which outcome is on record?
Answer: inactive

Question: Which “activation” value does the source give for Cc1c(O)cccc1O here?
Answer: 1.83% [at 81.1 µM] (inactive)

Question: With CO/N=C(/C(=O)N[C@@H]1C(=O)N2C(C(=O)OCOC(=O)C(C)(C)C)=C(C)CS[C@H]12)c1csc(N)n1 as the molecule, how does the “activation” value read?
Answer: 0.163% (inactive)

Question: Which “activation” value does the source give for CCN1CCC[C@H]1CNC(=O)c1c(O)c(Cl)cc(Cl)c1OC here?
Answer: -3.47% (inactive)

Question: For COC(=O)C1=C(C)NC(C)=C(C(=O)OC)C1c1ccccc1[N+](=O)[O-], which “activation” value is on record?
Answer: 0.202% (inactive)

Question: With NC(=O)Nc1ccccc1 as the molecule, how does the “activation” value read?
Answer: 0.535% (inactive)

Question: With CC(=O)OC/C=C(\C)CC/C=C(\C)CCC=C(C)C as the molecule, how does the “activation” value read?
Answer: -0.945% (inactive)

Question: Which “activation” value does the source give for CC(=O)CC(C)C here?
Answer: -4.45% (inactive)

Question: With c1cnc(N2CCN(Cc3ccc4c(c3)OCO4)CC2)nc1 as the molecule, how does the “activation” value read?
Answer: 0.581% (inactive)

Question: Which “activation” value does the source give for CCOC(=O)[C@H](CCc1ccccc1)N[C@@H](C)C(=O)N1[C@H](C(=O)O)C[C@@H]2CCC[C@@H]21 here?
Answer: -3.65% (inactive)

Question: With CC(C)CNCC(C)C as the molecule, how does the “activation” value read?
Answer: 3.52% (inactive)

Question: Which “activation” value does the source give for O=C(CCCN1CCC(O)(c2cccc(C(F)(F)F)c2)CC1)c1ccc(F)cc1 here?
Answer: -6.1% (inactive)

Question: For NS(=O)(=O)c1cc(C(=O)O)cc(N2CCCC2)c1Oc1ccccc1, which “activation” value is on record?
Answer: -2.17% (inactive)

Question: For COC(=O)c1ccc(C)cc1C1=NC(C)(C(C)C)C(=O)N1 (centres undefined), which “activation” value is on record?
Answer: 7.3% (inactive)

Question: Which “activation” value does the source give for C=CCS(=O)(=O)O here?
Answer: 0.832% (inactive)

Question: With CC(C)OC(=O)c1ccccc1 as the molecule, how does the “activation” value read?
Answer: 1.93% [at 81.1 µM] (inactive)

Question: For CCO/C([O-])=N/c1c[n+](N2CCOCC2)no1, which “activation” value is on record?
Answer: -5.1% (inactive)

Question: Which “activation” value does the source give for CC1(C)CO[C@@H](CC(=O)O)CN1 here?
Answer: 0.725% (inactive)

Question: With CC(C)(c1ccc(O)cc1)c1ccc(O)cc1 as the molecule, how does the outcome read?
Answer: inactive

Question: For CN1CC(=O)NC1=N, which “activation” value is on record?
Answer: 1.63% (inactive)
